# Source: PubChem BioAssay AID1063 (University of Pittsburgh Molecular Library Screening Center, 2008)
# “And” between values parts separate entries of the source, which are not always exact repeats. Equal values may be shown once. Among all 200,000 compounds or so, about 18,000 (9%) were called active. The sample holds actives, similar compounds and a random draw of the others, so the mix is not that of the screen. Rule as the data show it: active = inhibition above about 50%; inactive = the rest.
# Test: Leishmania major promastigote growth inhibition, primary screen (AID 1063);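 also: promastigotes grown with compound for 44 hours at 28 °C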
# Conditions: Leishmania major promastigotes, resazurin fluorescence viability; at 10 µM; stronger effect = higher value
row,Structure (SMILES),inhibition
1,COc1ccc(C(=O)/C=C/c2ccc(OC3CSC3)cc2)cc1,75.7% (active)
2,COc1ccccc1CCNC(=O)CSc1nnc2ccc(-c3cccnc3)nn12,1.51% (inactive)
3,COc1ccc(-n2c(C)nn(CC3CC3)c2=O)cc1,-6.72% (inactive)
4,Cc1cccc(C)c1OCC(=O)NC(Cc1c[nH]c2ccccc12)C(=O)O (stereo not drawn),-3.57% (inactive)
5,Clc1ccc(-c2nc3ccccn3c2CN2CCSCC2)cc1,77.4% (active)
6,COc1ccc(C2=NO[C@@H]3C(=O)N(Cc4ccccc4)C(=O)[C@H]23)cc1OC,-2.75% (inactive)
7,CCOC(=O)C(=CNc1cccc(C)n1)C(=O)OCC,-3.94% (inactive)
8,CCOc1ncccc1C(=O)OCC(=O)NC1CC1,4.89% (inactive)
9,COc1ccc(Cc2nnc(N/N=C/c3ccccc3O)[nH]c2=O)cc1OC,97.4% (active)
10,O=C(CSc1nn(-c2ccc(F)cc2)c(=S)s1)NC1CCS(=O)(=O)C1 (stereo not drawn),2.16% (inactive)
11,COc1cccc(CNCCc2c[nH]c3ccccc23)c1OCc1ccccc1F,101% (active)
12,COc1cc2c(cc1OC)C(c1ccc(C)o1)CC(=O)N2 (stereo not drawn),-5.73% (inactive)
13,COc1ccc(Sc2nc(-c3ccccc3)ncc2OC)cc1,-4.44% (inactive)
14,Cc1nc([N+](=O)[O-])cn1CC(=O)Nc1ccc2c(c1)OCO2,-4.99% (inactive)
15,O=C1N(c2ccc(Cl)cc2)C(c2ccc(Cl)cc2)N2CCCN12 (stereo not drawn),-2.86% (inactive)
16,COc1cccc(/C=N\NC(=O)C2=NNC(=O)C2C)c1O (stereo not drawn),-7.2% (inactive)
17,CC(=O)c1ccc(S(=O)(=O)Nc2ccc(C(=O)NCC(c3ccccc3)N(C)C)cc2)cc1 (stereo not drawn),0.26% (inactive)
18,O=C(NCCCn1ccnc1)c1cc(-c2ccccc2)on1,2.53% (inactive)
19,O=C(c1ccc2c(c1)N(Cc1ccc(F)cc1)C(=O)c1ccccc1S2(=O)=O)N1CCN(c2ccccn2)CC1,97% (active)
20,CC1CC(C)(C)NC(=S)N1CCC(=O)N1CCN(Cc2ccccc2)CC1 (stereo not drawn),0.54% (inactive)
21,O=C(CSc1nnc(-c2ccncc2)o1)NCc1ccc(Cl)cc1,-6.74% (inactive)

row,Structure (SMILES),inhibition
1,NC(=O)Cn1nc([N+](=O)[O-])nc1Oc1ccc(Br)cc1,33.2% (inactive)
2,OCC1(Cc2ccccc2C(F)(F)F)CCN(Cc2cccc3cnccc23)CC1,88.2% (active)
3,S=C1Nc2cc(Cl)ccc2Sc2ccccc21,-5.54% (inactive)
4,O=C(Cc1ccccc1)NC(=S)Nc1ccc(N2CCCCC2)cc1,-9.12% (inactive)
5,OC(COc1ccc2ccccc2c1)Cn1cncn1 (stereo not drawn),-2.08% (inactive)
6,COc1cc(CNC2CCCCC2)c(Br)cc1OC1CCCC1,60.8% (active)
7,Cc1ccc(NC(=S)NCCN2CCOCC2)cc1,2.32% (inactive)
8,O=c1c2cc3c(=O)n(CC4CCCO4)c(=O)c3cc2c(=O)n1CC1CCCO1 (stereo not drawn),-5.65% (inactive)
9,CCCCOC(=O)CCCc1ccc([N+](=O)[O-])cc1[N+](=O)[O-],0.48% (inactive)
10,Cn1cc([N+](=O)[O-])c(C(=O)Nc2ccc3c(c2)OCCO3)n1,10.7% (inactive)
11,CC1CN(S(=O)(=O)c2ccc(C(=O)Nc3sccc3C(N)=O)cc2)CC(C)O1 (stereo not drawn),6.76% (inactive)
12,CC1(C)CC(=O)C(CC(=O)N2CCC(Cc3ccccc3)CC2)C(=O)C1,-0.44% (inactive)
13,Cc1nc(NCCN)c(C#N)c2c1COC(C)(C)C2,-6.15% (inactive)
14,Cn1c(=O)n(C)c2cc(S(=O)(=O)N3CCCc4ccccc43)ccc21,47.6% (inactive)
15,CCOC(=O)c1cnc2c(c(C)nn2CC)c1Cl,6% (inactive)
16,CCC(O)CNc1nc(-n2nc(C)cc2C)nc2sc3c(c12)CC(C)(C)OC3 (stereo not drawn),9.97% (inactive)
17,O=C(Nc1ccccc1)OCc1cn(-c2ccc(Cl)cc2)nn1,-4.84% (inactive)
18,O=C(NCc1cccs1)c1cc(-c2ccccn2)nc2ccc(Br)cc12,-5.05% (inactive)
19,COc1cccc(CNC(=O)c2n[nH]c3ccccc23)c1,6.49% (inactive)
20,COc1ccc(C(=O)Nc2ccc(-n3nncc3C(C)(C)C)cc2)cc1,-0.36% (inactive)
21,CN(C)/C=C/C(=O)c1cnc2sccn2c1=O,-6.23% (inactive)

row,Structure (SMILES),inhibition
1,COc1ccc(-c2nn(C)c(=O)c3ccccc23)cc1NC(=O)COc1ccccc1,8.76% (inactive)
2,O=C(NCCSCc1ccccc1)c1ccc(Cl)c(S(=O)(=O)N2CCOCC2)c1,5.02% (inactive)
3,CCOC(=O)/C(=N\Nc1ccccc1Cl)N(C)C1CCS(=O)(=O)C1 (stereo not drawn),-1.23% (inactive)
4,CC(NC(=O)C(=O)N/N=C/c1ccc(Cl)cc1)c1ccccc1 (stereo not drawn),5.89% (inactive)
5,CCCn1nc(C(=O)Nc2ccc3nc(C)sc3c2)c2ccccc2c1=O,80.4% (active)
6,Cc1ccc(C(=O)C[n+]2cc(-c3ccccc3)n3c2CCCCC3)cc1,101% (active) and 100% (active)
7,COc1ccc(CN2CN(C(C)C)CSC2=S)cc1,96.4% (active)
8,CCc1nccn1S(=O)(=O)c1cccc([N+](=O)[O-])c1,33.6% (inactive)
9,CC(=O)Nc1ccc(NC(=O)C(C)n2c3ccccc3c3nc(=O)cc(C)n32)cc1 (stereo not drawn),2.66% (inactive)
10,COc1ccc(-c2nn(-c3ccccc3)cc2/C=C\C(=O)N2CCOCC2)cc1[N+](=O)[O-],12.4% (inactive)
11,COc1ccc(C)cc1NC(=O)C(OC(=O)c1cccc(S(=O)(=O)N(C)c2ccccc2)c1)c1ccccc1 (stereo not drawn),97.6% (active)
12,COCCn1c(C)cc(C(=O)CSc2nc3ccccc3c(=O)n2C(C)COC)c1C (stereo not drawn),15.4% (inactive)
13,O=Cc1cn(Cc2ccccc2)nc1-c1cccnc1,-1.93% (inactive)
14,CC1Cc2ccccc2N1C(=O)CSc1nnc(-c2ccc(S(=O)(=O)N3CCCC3)cc2)n1C (stereo not drawn),97.9% (active)
15,O=C(NNC(=O)C1CCN(c2ncccn2)CC1)c1ccccc1,-7.74% (inactive)
16,O=C(/C=C/c1ccccc1[N+](=O)[O-])NCC1CCCO1 (stereo not drawn),64.4% (active)
17,COc1ccccc1NC(=O)CSc1nc2sc(C)c(C)c2c(=O)n1Cc1ccco1,7.51% (inactive)
18,CC(Oc1cccc(NC(=O)c2cccs2)c1)C(=O)c1ccccc1 (stereo not drawn),16.5% (inactive)
19,COC(=O)CSc1nc(C2CC2)nc2ccccc12,-7.75% (inactive)
20,CCC(C)(C)NC(=O)C(c1cccc(OC)c1OC)N(CC(C)C)C(=O)CCC(=O)Nc1cc(C)on1 (stereo not drawn),9.34% (inactive)
21,CC(C)(C)c1ccc(C(=O)NCc2nnc(SCC(=O)N3CCCc4ccccc43)n2-c2ccccc2)cc1,-4.1% (inactive)
